Screening results (PubChem BioAssay)
DT40 TDP1 no CPT: qHTS for Inhibitors of human tyrosyl-DNA phosphodiesterase 1 (TDP1): qHTS in cells in absence of CPT; DT40 Tdp1-/- hTDP1 cells, no CPT, ATP luminescence, 48 h; Potency, µM (highest dose often 46.2 µM), usual class: inhibitors; 420,000 compounds, 15% hits; AID 686978, 2013; note: nearly all actives have a fitted effect of over 55% in size
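Chicken DT40 Tdp1-/- cells complemented with human TDP1, screened without camptothecin (DMSO vehicle only), 400 cells/well. Compounds pin-transferred, cells incubated at 37 °C for at least 48 hr. Growth read as ATP-dependent luminescence (CellTiter-Glo, 30 min at RT).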
DT40 TDP1 CPT: qHTS for Inhibitors of human tyrosyl-DNA phosphodiesterase 1 (TDP1): qHTS in cells in presence of CPT; AID 686979, 2013; 420,000 compounds, 12% hits; chicken DT40 Tdp1-/-;hTDP1 cells + 20 nM CPT, ATP luminescence, 48 h; Potency, µM (top dose mostly 46.2 µM), hits mostly inhibitors; note: nearly all actives have a fitted effect of over 55% in size
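Chicken DT40 Tdp1-/- cells stably complemented with human TDP1 were seeded at 400 cells/well in medium containing 20 nM camptothecin, exposed to pin-transferred compounds, and grown at 37 °C for at least 48 hr. Viability was read as ATP luminescence.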
HT1080 IDH1KD tx: qHTS for induction of synthetic lethality in tumor cells producing 2HG: qHTS for the HT-1080-IDH1KD cell line; HT-1080 IDH1 knockdown viability, ATP luminescence, 48 h; Potency, µM (top dose mostly 46.1 µM), most hits filed as cytotoxic; 360,000 compounds, 2% hits
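Viability of IDH1-knockdown HT-1080 fibrosarcoma cells was assessed by CellTiter-Glo after 48 h at 37 °C with titrated compound; concentration-effect curves were classified by fit quality and response size.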
IL-1B inflam inh: qHTS for Inhibitors of Inflammasome Signaling: IL-1-beta AlphaLISA Primary Screen; activity change, % at 57.5 µM; THP-1 LPS/ATP IL-1B secretion, AlphaLISA, 16 h; active compounds read low; AID 743279, 2014; 360,000 compounds, 4.7% hits; in the data active = activity change below about -50%; inconclusive = mostly about -30% to -49%
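Secreted IL-1B measured by AlphaLISA bead assay after 16 h compound exposure of THP-1 cells; compounds (final up to 57.5 uM) added 1 h before LPS (250 ng/mL) and ATP (1.25 mM) stimulation; lower signal means less secretion.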
HT1080-NT tox: qHTS for induction of synthetic lethality in tumor cells producing 2HG: qHTS for the HT-1080-NT fibrosarcoma cell line; 360,000 compounds, 1.6% hits; AID 686970, 2013; Potency, µM (titrated, usually from 46.1 µM), actives largely listed as cytotoxic; HT-1080-NT fibrosarcoma viability, CellTiter-Glo ATP luminescence, 48 h;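 note: NT is the 2HG producing partner of a matched IDH1 knockdown line; nearly all actives have a fitted effect of over 55% in size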
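Luminescent CellTiter-Glo readout after 48 hours of compound exposure at 37 degrees C defined viability of HT-1080-NT cells. Activity was normalized to DMSO wells and cell-free media wells; concentration-response curves were fitted and assigned curve classes.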
Of the large screens only hits and unclear results are named; the others gave an inactive call. An excerpt weighted towards active compounds, which were near 19% of everything screened. Unless noted, calls come from the whole dose curve; as a rule, active = well fitted curve in the direction sought with a large enough effect; inconclusive = small, poorly fitted or top-dose-only effect, or another doubt; inactive = no such curve, though single readings can be large; an effect the other way counts as inactive or inconclusive.

CCOC(=O)c1[nH]ncc1CN1CCCC(C(=O)c2ccc(SC)cc2)C1 (stereo not drawn)	none
CCn1c2c(c(=O)n3ncc(C(=O)Nc4cccc(Cl)c4C)c13)CN(Cc1ccc(OC)cc1)CC2	DT40 TDP1 no CPT inconclusive, DT40 TDP1 CPT 21µM (no result: HT1080 IDH1KD tx, IL-1B inflam inh, HT1080-NT tox)
COc1ccc(OCCCC(=O)N2CCN(S(=O)(=O)c3cccc(F)c3)CC2)cc1	DT40 TDP1 no CPT inconclusive, DT40 TDP1 CPT inconclusive
O=S(=O)(c1ccc(F)cc1)N1CCN(c2ccccc2)CC1	IL-1B inflam inh inconclusive
COc1ccc(S(=O)(=O)N2CCCC2CNC(=O)C(=O)NCc2ccc(C)cc2)cc1 (stereo not drawn)	DT40 TDP1 no CPT 16µM, DT40 TDP1 CPT inconclusive
O=C(CSc1ccc2c(c1)OCCO2)Nc1cccnc1	DT40 TDP1 no CPT inconclusive, DT40 TDP1 CPT inconclusive
COCOCCn1cc(CN2CCS(=O)(=O)N(Cc3ccc(-c4cccc(CO)c4)cc3)C(C(C)C)C2=O)nn1 (stereo not drawn)	DT40 TDP1 no CPT 21µM, DT40 TDP1 CPT inconclusive
Oc1cc2cc(-c3csc(-c4ccc(F)cc4)n3)ccc2[nH]1	DT40 TDP1 no CPT 2.82µM, DT40 TDP1 CPT 1.12µM (no result: HT1080 IDH1KD tx, IL-1B inflam inh, HT1080-NT tox)
O=C(COC(=O)CCc1ccc(S(=O)(=O)N2CCOCC2)cc1)NC(=O)NC1CCCCC1	none
CC(C)(CNC(=O)c1cccc(F)c1)CNC(=O)c1cccc(F)c1	DT40 TDP1 no CPT 18µM, DT40 TDP1 CPT inconclusive
COc1ccc(NC(=O)c2nn(C)c3c2CS(=O)(=O)c2ccccc2-3)cc1Cl	DT40 TDP1 CPT inconclusive (no result: HT1080 IDH1KD tx, IL-1B inflam inh, HT1080-NT tox)
COc1ccc(CCNC(=O)CSc2nc(O)c(C(C)C)c(=O)[nH]2)cc1OC	none
CCOc1ccc(CN(C)CC(=O)NCc2ccc(F)cc2)cc1	DT40 TDP1 no CPT 20.6µM, DT40 TDP1 CPT inconclusive
Cc1ccc(NC(=O)CCc2ccc(C)o2)cc1	none
O=C(O)c1ccc(OCCCCCCOC2CCCCO2)cc1 (stereo not drawn)	DT40 TDP1 no CPT 18.4µM, DT40 TDP1 CPT inconclusive
O=S(=O)(c1ccc(F)cc1F)N1CCN(c2nc(-c3cccs3)nc3ccccc23)CC1	DT40 TDP1 no CPT inconclusive, DT40 TDP1 CPT inconclusive (no result: IL-1B inflam inh)
CCCCn1c(=O)[nH]c(=O)c2c1nc(-c1cc(Br)c(OCC)c(OC)c1)n2C	DT40 TDP1 no CPT inconclusive, DT40 TDP1 CPT inconclusive
O=C(Nc1ccc2nc(-c3cccs3)[nH]c2c1)c1cccs1	DT40 TDP1 no CPT 23µM, DT40 TDP1 CPT inconclusive, HT1080 IDH1KD tx inconclusive, HT1080-NT tox inconclusive
C=CCN1C(=O)c2ccccc2Sc2ccc(C(=O)N3CCN(C)CC3)cc21	DT40 TDP1 no CPT inconclusive, DT40 TDP1 CPT inconclusive
C#CCCOC(=O)N1C2=NC(C(=O)OC)=C(C(=O)OC)[C@@H]3N(Cc4ccccc4)c4ccccc4[C@]23C[C@H]1C(=O)OC	DT40 TDP1 no CPT inconclusive, DT40 TDP1 CPT 16.4µM, HT1080 IDH1KD tx inconclusive
Cc1ccc(NC(=O)C2CCN(c3nn4c(=O)cc(C)nc4s3)CC2)cc1	none (no result: HT1080 IDH1KD tx, IL-1B inflam inh, HT1080-NT tox)
CC(C)c1ccc2[nH]c3c(c2c1)[C@@H]1CCN2C(=O)CCC[C@H](C3)[C@H]12	DT40 TDP1 no CPT 15µM, DT40 TDP1 CPT 18µM
COc1ccc(CC(=O)NCc2nnc(SCC(=O)Nc3ccc(OC)cc3)n2C)cc1	none
CCOc1ccc(Nc2oc(-c3ccc(Cl)cc3)nc2C#N)cc1	DT40 TDP1 no CPT 4.11µM, DT40 TDP1 CPT inconclusive, HT1080 IDH1KD tx inconclusive
O=C(CN1CCOc2ccccc21)N1CCN(c2cccc(Cl)c2)CC1	DT40 TDP1 no CPT 29µM, DT40 TDP1 CPT inconclusive, IL-1B inflam inh inconclusive
CCCS(=O)(=O)N1CCCC(C(=O)NCCc2ccc(OC)c(OC)c2)C1 (stereo not drawn)	none
COc1cccc(C(=O)Nc2cc(-c3cn4cccnc4n3)ccc2C)c1	none
Cn1c(=O)n(C)c2cc(CNCc3ccccc3)ccc21	none (no result: HT1080 IDH1KD tx, IL-1B inflam inh, HT1080-NT tox)
COc1ccc(C2c3[nH]c4ccccc4c3CCN2Cc2cccn2-c2ncccn2)cc1C (stereo not drawn)	DT40 TDP1 no CPT 16.4µM, DT40 TDP1 CPT 14.6µM, HT1080 IDH1KD tx 23.1µM, HT1080-NT tox 25.9µM
CCCCn1nnnc1C(c1cc2ccccc2o1)N(C)Cc1ccc(Cl)cc1 (stereo not drawn)	DT40 TDP1 no CPT 20.6µM, DT40 TDP1 CPT inconclusive
CN1/C(=C\C(=O)COC(=O)c2nccnc2N)C(C)(C)c2ccccc21	DT40 TDP1 no CPT inconclusive, DT40 TDP1 CPT inconclusive
Cn1cccc1/C=N/n1c(-c2ccc(C(C)(C)C)cc2)n[nH]c1=S	DT40 TDP1 no CPT 8.2µM, DT40 TDP1 CPT 8.2µM, HT1080-NT tox inconclusive
CC(=O)c1ccc(OCCCC(=O)N2CCN(S(=O)(=O)c3cccs3)CC2)cc1	DT40 TDP1 no CPT 12µM, DT40 TDP1 CPT inconclusive
CCOC(CCNC(=O)c1cc2c(=O)[nH]c3ccccc3c2s1)OCC	DT40 TDP1 no CPT inconclusive, DT40 TDP1 CPT inconclusive
COc1ccc(-c2noc(N3CCN(c4cccc(Cl)c4)CC3)n2)cc1OC	DT40 TDP1 no CPT 8.2µM, DT40 TDP1 CPT inconclusive (no result: HT1080 IDH1KD tx, IL-1B inflam inh, HT1080-NT tox)
COc1ccc(Br)cc1C1SCCN1S(C)(=O)=O (stereo not drawn)	none
Cc1ccc(S(=O)(=O)N2CCN(Cc3ccccc3Cl)CC2)cc1	DT40 TDP1 no CPT 18µM, DT40 TDP1 CPT inconclusive (no result: HT1080 IDH1KD tx, IL-1B inflam inh, HT1080-NT tox)
Cc1ccc(SC(c2ccccc2)C(Cn2cncn2)C(=O)c2ccccc2)cc1 (stereo not drawn)	DT40 TDP1 no CPT inconclusive, DT40 TDP1 CPT inconclusive
Cc1cccc(N2CCN(S(=O)(=O)c3ccc(-c4cnc(C5CC5)o4)cc3)CC2)c1C	DT40 TDP1 no CPT 13µM, DT40 TDP1 CPT 18µM (no result: HT1080 IDH1KD tx, IL-1B inflam inh, HT1080-NT tox)
CCc1nnc(NC(=O)c2sc3nc4cc(C)ccc4cc3c2N)s1	DT40 TDP1 no CPT 2.9µM, DT40 TDP1 CPT 2.6µM
Cc1ccc(S(=O)(=O)NCCC(=O)Nc2nccs2)cc1	IL-1B inflam inh -64.3
CSCCC(C(=O)NC1CCCC1)n1c(C2CCCC2)nc2ccccc21 (stereo not drawn)	DT40 TDP1 no CPT inconclusive, DT40 TDP1 CPT inconclusive, IL-1B inflam inh -87.8
COc1ccccc1CN1CCC2(CC1)CCN(C(=O)c1cccc(F)c1)CC2	none (no result: HT1080 IDH1KD tx, IL-1B inflam inh, HT1080-NT tox)
COc1cc(/C=N/NC(=O)CCN2CCN(C(c3ccccc3)c3ccccc3)CC2)ccc1O	DT40 TDP1 no CPT 12µM, DT40 TDP1 CPT 13µM, HT1080 IDH1KD tx inconclusive
O=C(CSc1nnnn1-c1cccc(F)c1)Nc1nc2ccccc2s1	HT1080 IDH1KD tx inconclusive
Cc1ccc(C)c(C(=O)C(C)Sc2nc3nn(-c4ccccc4)c(=O)c-3c3n2CCCCC3)c1 (stereo not drawn)	DT40 TDP1 no CPT 21µM, DT40 TDP1 CPT inconclusive
